# Reference: PubChem BioAssay (NCATS)
# Results filed as inconclusive are left out. A call without a number means that no potency is given here. Values without a mark were called inactive. Active and inactive are the calls of the source. Unless noted, the call rests on the fitted dose curve; in most records, active means well fitted curve in the direction sought with a large enough effect; inconclusive means small, poorly fitted or top-dose-only effect, or another doubt; inactive means no such curve, though single readings can be large; an effect the other way counts as inactive or inconclusive.
# How the values were obtained:
# Furin (Homo sapiens) = Furin (Homo sapiens) (UniProt P09958); test: Furin counterscreen qHTS for Zika virus inhibitors (AID 1347149); further: nearly all actives have a fitted effect of over 70% in size; further: potency means the concentration at half of the fitted maximal effect
# Outline: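 Counterscreen measures cleavage of 2 microM BOC-RVRR-AMC, below its ~15 microM Km, by 5 nM full-length human furin at pH 7.0 after a 15-min compound preincubation. Inhibition derives from the 15-min fluorescence increase at 37C.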
# [1] = ZIKV-mCherry secondary qHTS for Zika virus inhibitors (AID 1347158); further: top concentration of the series differs between compounds
# Outline: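 Read-out is percent infection: mCherry-positive Vero cells (nuclear-proximal intensity >450 RFU, 3 SD above negative controls) counted by high-content imaging of Hoechst-stained, PFA-fixed wells after 48-72 h with ZIKV-mCherry at MOI 1 and compound.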
# [2] = tested on: Zika virus NS2B-NS3 protease (linked construct); test: 384 well plate NINDS Rhodamine confirmatory qHTS for Zika virus inhibitors (AID 1347164);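 further: fluorescence from protease cleavage of Ac-LKRR-rhodamine 110 substrate; potency means the concentration at half of the fitted maximal effect; nearly all actives have a fitted effect of over 65% in size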
# Outline: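 Fluorescence at 485/538 nm was measured 25 minutes after adding 10 microM Ac-LKRR-Rd substrate, in the dark at room temperature. The protease (5, 30 or 60 nM final) had been preincubated ~15 minutes with compound; aprotinin as control.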
# [3] = Confirmatory screen GU Rhodamine qHTS for Zika virus inhibitors qHTS (AID 1347157); further: nearly all actives have a fitted effect of over 70% in size
# Outline: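 Noncovalent NS2B hydrophilic domain/NS3 protease complex (25 nM final) in 10 mM Tris-HCl pH 8.0, 0.01% Tween 20, preincubated 15 min with compounds (up to 114 microM), then 1.5 microM Rhodamine110 substrate. Fluorescence change over 15 min fitted to 4-parameter Hill.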
# [4] = Tertiary RLuc qRT-PCR qHTS assay for Zika virus inhibitors (AID 1347169); further: top concentration of the series differs between compounds; nearly all actives have a fitted effect of over 55% in size
# Outline: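 Orthogonal cell-based readout: luminescence measured 1-1.5 hrs after adding live-cell Renilla substrate to Vero cells that had been infected with ZIKV-RLuc (MOI 1-2) post-compound, incubated 48-72 hrs at 37 degrees C.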
# [5] = tested on: Zika virus NS2B-NS3 protease (linked); test: 384 well plate NINDS AMC confirmatory qHTS for Zika virus inhibitors (AID 1347163);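 further: linked protease at 5 30 or 60 nM final depending on run; fluorescence of AMC released from Ac-VKTGKR-AMC peptide cleaved by the protease; top concentration of the series differs between compounds; nearly all actives have a fitted effect of over 50% in size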
# Outline: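 Enzyme (5, 30 or 60 nM final) first met test compounds for ~15 min. The AMC-tagged peptide Ac-VKTGKR-AMC followed at 30 microM. Fluorescence was then recorded at 25 min and scaled against no-enzyme and no-inhibitor wells.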
# [6] = target: Cytochrome P450 2C9 (Homo sapiens) (UniProt P11712); test: Cytochrome P450 family 2 subfamily C member 9 (CYP2C9) small molecule antagonists: luciferase biochemical (cell-free) qHTS assay (AID 1645842; active means well fitted curve in the direction sought with a large enough effect in the repeat runs; an effect the other way counts as inactive or inconclusive; further: nearly all actives have a fitted effect of over 55% in size; further: potency means the concentration at half of the fitted maximal effect)
# Outline: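 P450-Glo CYP2C9 system: proluciferin substrate with enzyme in mix containing 0.4% BSA, 10 min at room temperature, then NADPH regeneration solution added and incubated 1 h at 37C. Detection reagent stopped reaction; luminescence read after 20 min as RLU.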
# [7] = target: Cytochrome P450 2D6 (Homo sapiens) (UniProt P10635); test: Cytochrome P450 family 2 subfamily D member 6 (CYP2D6) small molecule antagonists: luciferase biochemical (cell-free) qHTS assay (AID 1645840; active means well fitted curve in the direction sought with a large enough effect in the repeat runs; an effect the other way counts as inactive or inconclusive; further: potency means the concentration at half of the fitted maximal effect; nearly all actives have a fitted effect of over 55% in size)
# Outline: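 P450-Glo CYP2D6 system: proluciferin substrate converted by enzyme to luciferin, read by luminescence proportional to activity. Enzyme-substrate mix with compound 10 min at room temperature, then NADPH regeneration 1 h before detection reagent.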
# Furin (Homo sapiens), sequence (P09958 whole entry, looked up): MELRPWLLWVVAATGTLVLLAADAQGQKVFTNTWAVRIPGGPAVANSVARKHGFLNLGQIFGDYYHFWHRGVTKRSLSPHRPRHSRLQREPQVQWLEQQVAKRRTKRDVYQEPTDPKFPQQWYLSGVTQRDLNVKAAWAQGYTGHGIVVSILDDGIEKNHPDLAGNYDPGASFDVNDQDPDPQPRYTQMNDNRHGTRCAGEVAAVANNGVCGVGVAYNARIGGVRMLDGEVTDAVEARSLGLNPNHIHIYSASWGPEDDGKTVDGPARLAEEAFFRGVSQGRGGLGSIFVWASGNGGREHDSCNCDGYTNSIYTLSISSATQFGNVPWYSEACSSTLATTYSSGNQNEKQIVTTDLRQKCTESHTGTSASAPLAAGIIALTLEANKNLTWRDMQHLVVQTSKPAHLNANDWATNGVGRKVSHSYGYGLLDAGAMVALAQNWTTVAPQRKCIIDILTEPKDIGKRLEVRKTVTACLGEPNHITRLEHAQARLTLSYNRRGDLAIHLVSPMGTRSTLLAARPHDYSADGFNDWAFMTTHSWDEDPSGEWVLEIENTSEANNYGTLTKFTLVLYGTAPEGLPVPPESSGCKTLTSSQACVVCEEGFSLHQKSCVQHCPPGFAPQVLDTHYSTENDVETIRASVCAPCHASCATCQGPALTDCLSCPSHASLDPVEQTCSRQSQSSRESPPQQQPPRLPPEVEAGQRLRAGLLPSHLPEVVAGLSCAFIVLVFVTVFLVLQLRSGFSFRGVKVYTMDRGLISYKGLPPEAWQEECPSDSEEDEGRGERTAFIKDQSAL
# Cytochrome P450 2C9 (Homo sapiens), sequence (P11712 whole entry, looked up): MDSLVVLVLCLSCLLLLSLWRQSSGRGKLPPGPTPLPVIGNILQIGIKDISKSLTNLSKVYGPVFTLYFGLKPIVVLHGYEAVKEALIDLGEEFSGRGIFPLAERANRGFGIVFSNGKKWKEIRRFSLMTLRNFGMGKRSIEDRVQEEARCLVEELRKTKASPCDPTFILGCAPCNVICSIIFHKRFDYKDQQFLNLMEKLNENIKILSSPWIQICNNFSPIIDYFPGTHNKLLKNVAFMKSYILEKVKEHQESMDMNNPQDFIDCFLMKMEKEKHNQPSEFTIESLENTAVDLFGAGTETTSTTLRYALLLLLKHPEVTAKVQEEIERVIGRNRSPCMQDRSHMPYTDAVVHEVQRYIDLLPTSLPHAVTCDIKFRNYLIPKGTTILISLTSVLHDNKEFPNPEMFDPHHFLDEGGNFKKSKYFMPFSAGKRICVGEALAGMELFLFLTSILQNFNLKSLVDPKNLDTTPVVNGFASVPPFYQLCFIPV
# Cytochrome P450 2D6 (Homo sapiens), sequence (P10635 whole entry, looked up): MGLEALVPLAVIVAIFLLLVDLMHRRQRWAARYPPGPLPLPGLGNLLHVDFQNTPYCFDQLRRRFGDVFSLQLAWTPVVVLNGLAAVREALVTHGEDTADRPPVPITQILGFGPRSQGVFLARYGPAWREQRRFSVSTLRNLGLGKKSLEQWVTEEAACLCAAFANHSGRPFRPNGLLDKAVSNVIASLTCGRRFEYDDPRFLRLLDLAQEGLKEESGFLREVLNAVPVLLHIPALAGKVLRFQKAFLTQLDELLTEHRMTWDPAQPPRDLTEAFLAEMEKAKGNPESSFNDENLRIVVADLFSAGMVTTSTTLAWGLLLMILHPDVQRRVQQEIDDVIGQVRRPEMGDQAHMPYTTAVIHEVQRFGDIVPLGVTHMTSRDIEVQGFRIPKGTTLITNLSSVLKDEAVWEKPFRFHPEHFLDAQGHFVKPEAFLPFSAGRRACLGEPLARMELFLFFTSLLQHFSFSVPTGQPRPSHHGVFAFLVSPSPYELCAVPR
smiles,measurement,setting,value
CCCCc1nn2c(=O)cc(COC(=O)c3ccc(NC(=O)CCc4ccccc4)cc3)nc2s1,Potency,Furin (Homo sapiens),inactive
same,Potency,[1],inactive
same,Potency,[2],25.1 µM (active)
CC(C)c1nn2c(=O)cc(COC(=O)c3ccc(NC(=O)c4cccs4)cc3)nc2s1,Potency,Furin (Homo sapiens),inactive
same,Potency,[3],inactive
same,Potency,[4],inactive
COc1ccc(S(=O)(=O)c2c(O)c(C)cc(NS(=O)(=O)c3ccc(Cl)cc3)c2C(C)C)cc1,Potency,Furin (Homo sapiens),inactive
same,Potency,[3],inactive
same,Potency,[4],inactive
Cc1oc2c(cc(NS(=O)(=O)c3ccc(F)cc3)c3ccccc32)c1C(=O)OCc1ccccc1,Potency,Furin (Homo sapiens),inactive
same,Potency,[1],inactive
same,Potency,[2],158 µM (active)
COc1ccc(C(=O)Nc2ccc(C(=O)OCc3cc(=O)n4nc(C(C)C)sc4n3)cc2)cc1,Potency,Furin (Homo sapiens),59.1 µM (active)
same,Potency,[1],inactive
same,Potency,[4],inactive
Cc1ccc(-c2nnc(Nc3ccccc3)c3ccccc23)cc1S(=O)(=O)NCc1nc2ccccc2[nH]1,Potency,Furin (Homo sapiens),41.8 µM (active)
same,Potency,[1],inactive
same,Potency,[5],inactive
same,Potency,[6],inactive
O=C(Nc1ccc(C(=O)OCc2cc(=O)n3c4c(sc3n2)CCCC4)cc1)c1ccccc1,Potency,Furin (Homo sapiens),41.8 µM (active)
same,Potency,[3],inactive
same,Potency,[4],inactive
COc1ccc(Nc2nnc(-c3ccc(C)c(S(=O)(=O)NCc4nc5ccccc5[nH]4)c3)c3ccccc23)cc1,Potency,Furin (Homo sapiens),inactive
same,Potency,[3],inactive
same,Potency,[7],4.25 µM (active)
same,Potency,[6],7.56 µM (active)
